Test results reported in PubChem BioAssay (EPA / NIEHS).
Records with an inconclusive call do not appear. Active and inactive are the calls of the source. The calls were made as follows, unless noted: active = hit-call score of the fitted dose curve at least 0.9, where 1 is the maximum; inconclusive = response in the unintended direction; inactive = score below 0.9.

Experiments:
[1] = TOX21_p53_BLA_p2_viability: Viability Assessment in the Tox21 HCT-116 p53 Agonism Beta-lactamase Assay, Phase 2 (AID 2283591);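 also: actives lower the ATP signal meaning cytotoxicity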
How it was run: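 HCT116 p53-bla cells, 4000/well, dosed after 5 h plating (217-fold dilution of DMSO stocks) and incubated 16 h at 37C. Viability taken as cellular ATP by CellTiter-Glo luminescence after 30 min RT; signal loss marks cytotoxicity.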

[2] = target: Cellular tumor antigen p53 (Homo sapiens) (UniProt P04637); assay: TOX21_p53_BLA_p2_ratio: Tox21 HCT-116 p53 Agonism Beta-lactamase Assay, Ratio, Phase 2 (AID 2283592)
How it was run: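 An inducible beta-lactamase reporter in HCT116 cells signals p53 pathway activation. After 16 h chemical exposure at 37C, cells load CCF4-AM substrate for 2 h at room temperature; activity is the cleaved/uncleaved emission ratio relative to DMSO.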

[3] = TOX21_p53_BLA_p3_viability: Viability Assessment in the Tox21 HCT-116 p53 Agonism Beta-lactamase Assay, Phase 3 (AID 2283593);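 also: cells exposed to compound for 16 h before reading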
How it was run: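 HCT116 cells, 4000/well, dosed 5 h after plating by pin transfer (217-fold dilution from DMSO stock) and incubated 16 h at 37C, 5% CO2. Viability read as ATP luminescence with CellTiter-Glo after 30 min at room temperature.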

[4] = target: Cellular tumor antigen p53 (Homo sapiens) (UniProt P04637); assay: TOX21_p53_BLA_p3_ratio: Tox21 HCT-116 p53 Agonism Beta-lactamase Assay, Ratio, Phase 3 (AID 2283596)
How it was run: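 HCT116 p53-bla cells (4000/well) given compound in DMSO (217-fold dilution) after 5 h, incubated 16 h at 37C. CCF4-AM substrate 2 h at room temperature; 460/530 nm emission ratio, gain fitted against DMSO.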

[5] = TOX21_p53_BLA_p4_viability: Viability Assessment in the Tox21 HCT-116 p53 Agonism Beta-lactamase Assay, Phase 4 (AID 2283597);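 also: hits lower the luminescence signal meaning cytotoxicity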
How it was run: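 Compound exposure of HCT116 cells lasts 16 h at 37C, 5% CO2, with DMSO stocks diluted 217-fold. Cellular ATP is then quantified by CellTiter-Glo luminescence after 30 min at room temperature.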

[6] = target: Cellular tumor antigen p53 (Homo sapiens) (UniProt P04637); assay: TOX21_p53_BLA_p5_ratio: Tox21 HCT-116 p53 Agonism Beta-lactamase Assay, Ratio, Phase 5 (AID 2283599)
How it was run: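 HCT-116 p53-bla cells (4000/well) plated 5 h, dosed with compound (217-fold DMSO dilution) for 16 h at 37 C; CCF4-AM substrate 2 h at room temperature. Activity is the 460/530 nm emission ratio (405 nm excitation), fitted in gain-of-signal direction versus DMSO.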

[7] = target: Cellular tumor antigen p53 (Homo sapiens) (UniProt P04637); assay: TOX21_p53_BLA_p4_ratio: Tox21 HCT-116 p53 Agonism Beta-lactamase Assay, Ratio, Phase 4 (AID 2283601)
How it was run: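 HCT-116 p53 beta-lactamase reporter cells (4000/well) preincubated 5 h, then compound (217-fold dilution of DMSO stock) for 16 h at 37C. CCF4-AM substrate added 2 h at room temperature; 460/530 nm emission ratio fitted upward versus DMSO.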

[8] = target: Thyroid hormone receptor alpha (Rattus norvegicus) + Thyroid hormone receptor beta (Rattus norvegicus) (UniProt P18113+P63059); assay: TOX21_TR_LUC_GH3_Agonist_Followup: Tox21 GH3 Thyroid Hormone Receptor Agonism Luciferase Follow-Up Assay (AID 2283939)
How it was run: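 Rat GH3 cells (1,500/well) in serum-free assay medium, treated with 15-point series, 92 uM to 5 nM final, for 24 h at 37C. Luciferase via ONE-Glo luminescence; gain of signal fitted against DMSO, T3 positive control.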

THRA (gene 7067) = THRA (gene 7067) (UniProt P10827); assay: TOX21_TRA_COA_Agonist_Followup_ratio: Tox21 Thyroid Hormone Receptor alpha Agonism through Coactivator Recruitment Follow-Up Assay, Ratio (AID 2283948; active = hit-call score of the fitted dose curve at least 0.9, where 1 is the maximum; inactive = score below 0.9)
How it was run: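 First, compound was incubated with 2.5 nM GST-TRα LBD in 0.10% BSA. Next, 200 nM fluorescein-SRC-2 and 2 nM Tb-anti-GST antibody were added. Finally, the 520:495 nm ratio was normalized to DMSO and T3 controls.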

THRB (gene 7068) [9] = target: THRB (gene 7068) (UniProt P10828); assay: TOX21_TRB_BLA_Agonist_Followup_ratio: Tox21 Thyroid Hormone Receptor beta Agonism Beta-lactamase (BLA) Follow-Up Assay, Ratio (AID 2283954)
How it was run: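 Human TRβ LBD–GAL4 DBD fusion in GeneBLAzer UAS-bla HEK293T cells; 11 concentrations in triplicate, 18 h at 37°C/5% CO2, T3 as agonist control. CCF4-AM substrate 2 h at room temperature; 460:530 nm ratio fitted for gain of signal versus DMSO.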

THRB (gene 7068) [10] = target: THRB (gene 7068) (UniProt P10828); assay: TOX21_TRB_COA_Agonist_Followup_ratio: Tox21 Thyroid Hormone Receptor beta Agonism through Coactivator Recruitment Follow-Up Assay, Ratio (AID 2283963; active = hit-call score of the fitted dose curve at least 0.9, where 1 is the maximum; inactive = score below 0.9)
How it was run: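 Cell-free TR-FRET coactivator recruitment: GST-tagged TRβ LBD (5.0 nM) with 0.10% BSA incubated with compound, then fluorescein-SRC-2 peptide (200 nM) and Tb-anti-GST antibody (2 nM) added. 520:495 nm ratio normalized to DMSO (0%) and T3 (100%).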

[11] = target: Retinoic acid receptor RXR-alpha (Homo sapiens) (UniProt P19793); assay: TOX21_TR_RXR_BLA_Agonist_Followup_ratio: Tox21 Thyroid Hormone Receptor beta Retinoid X Receptor alpha (RXRa) Agonism Beta-lactamase (BLA) Follow-Up Assay, Ratio (AID 2283968)
How it was run: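 This follow-up tests whether responses seen in the TR GH3 luciferase agonist screen are specific, using a GAL4-driven beta-lactamase reporter for RXRa in HEK293T cells. Compound exposure lasts 16 h; signal is the cleaved/uncleaved substrate ratio.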

[12] = TOX21_TR_RXR_BLA_Agonist_Followup_viability: Viability Assessment in the Tox21 Thyroid Hormone Receptor beta Retinoid X Receptor alpha (RXRa) Agonism Beta-lactamase (BLA) Follow-Up Assay (AID 2283970)
How it was run: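 In qHTS format, RXRa-bla HEK293T cells (2,500/well) received compound for 16h. ATP content was then measured with CellTiter-Glo, and responses were fitted bidirectionally relative to DMSO controls.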

Chain of Cellular tumor antigen p53 (Homo sapiens) (P04637 whole entry, looked up): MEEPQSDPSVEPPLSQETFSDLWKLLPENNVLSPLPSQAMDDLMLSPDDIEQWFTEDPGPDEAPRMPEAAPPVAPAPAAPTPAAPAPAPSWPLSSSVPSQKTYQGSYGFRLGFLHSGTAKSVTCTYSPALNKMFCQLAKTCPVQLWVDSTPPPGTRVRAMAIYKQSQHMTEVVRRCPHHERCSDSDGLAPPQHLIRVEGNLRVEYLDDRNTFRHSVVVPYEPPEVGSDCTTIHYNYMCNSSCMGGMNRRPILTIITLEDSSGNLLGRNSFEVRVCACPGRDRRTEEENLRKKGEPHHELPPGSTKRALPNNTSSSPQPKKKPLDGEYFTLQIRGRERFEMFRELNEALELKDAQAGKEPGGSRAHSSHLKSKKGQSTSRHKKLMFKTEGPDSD
Chain of THRB (gene 7068) (P10828 whole entry, looked up, the tested form may be a part): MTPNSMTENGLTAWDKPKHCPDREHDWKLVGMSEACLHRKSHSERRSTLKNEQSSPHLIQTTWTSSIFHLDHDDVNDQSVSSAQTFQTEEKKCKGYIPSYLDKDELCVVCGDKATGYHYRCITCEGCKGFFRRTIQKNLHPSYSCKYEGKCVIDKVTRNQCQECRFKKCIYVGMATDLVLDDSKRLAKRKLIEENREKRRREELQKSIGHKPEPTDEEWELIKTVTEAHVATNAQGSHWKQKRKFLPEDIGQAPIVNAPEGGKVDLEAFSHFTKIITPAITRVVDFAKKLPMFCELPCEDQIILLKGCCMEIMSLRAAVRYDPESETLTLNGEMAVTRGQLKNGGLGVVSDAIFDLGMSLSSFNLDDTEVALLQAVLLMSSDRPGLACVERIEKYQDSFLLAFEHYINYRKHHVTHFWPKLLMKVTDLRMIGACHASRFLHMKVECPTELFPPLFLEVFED
Chain of Retinoic acid receptor RXR-alpha (Homo sapiens) (P19793 whole entry, looked up, the tested form may be a part): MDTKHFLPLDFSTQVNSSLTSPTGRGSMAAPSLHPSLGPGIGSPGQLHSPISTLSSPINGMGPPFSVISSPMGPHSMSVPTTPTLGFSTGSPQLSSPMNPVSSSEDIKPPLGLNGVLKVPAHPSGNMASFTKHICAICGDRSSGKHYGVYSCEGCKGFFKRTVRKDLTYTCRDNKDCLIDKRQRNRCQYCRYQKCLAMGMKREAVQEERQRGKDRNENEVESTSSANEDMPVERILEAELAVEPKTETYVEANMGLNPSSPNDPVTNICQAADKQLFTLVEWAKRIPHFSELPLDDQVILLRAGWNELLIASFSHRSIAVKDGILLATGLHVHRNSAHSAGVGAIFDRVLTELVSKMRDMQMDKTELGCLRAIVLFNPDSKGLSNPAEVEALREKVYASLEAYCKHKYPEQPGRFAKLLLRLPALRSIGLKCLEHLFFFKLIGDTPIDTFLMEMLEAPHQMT
Chain of Thyroid hormone receptor alpha (Rattus norvegicus) + Thyroid hormone receptor beta (Rattus norvegicus) (P63059 whole entry, looked up): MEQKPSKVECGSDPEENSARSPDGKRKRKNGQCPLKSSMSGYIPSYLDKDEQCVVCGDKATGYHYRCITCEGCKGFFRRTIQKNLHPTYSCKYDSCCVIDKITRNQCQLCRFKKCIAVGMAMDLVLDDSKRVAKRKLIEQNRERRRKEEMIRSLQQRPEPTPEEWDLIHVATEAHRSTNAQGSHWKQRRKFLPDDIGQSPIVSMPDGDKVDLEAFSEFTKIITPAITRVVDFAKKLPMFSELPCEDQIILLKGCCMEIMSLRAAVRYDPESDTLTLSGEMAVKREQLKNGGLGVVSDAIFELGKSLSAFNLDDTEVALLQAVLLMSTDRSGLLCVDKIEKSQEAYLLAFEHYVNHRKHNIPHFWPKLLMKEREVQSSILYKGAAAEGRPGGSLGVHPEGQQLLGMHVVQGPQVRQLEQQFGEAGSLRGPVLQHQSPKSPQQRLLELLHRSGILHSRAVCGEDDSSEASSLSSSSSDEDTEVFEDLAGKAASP
Chain of Thyroid hormone receptor alpha (Rattus norvegicus) + Thyroid hormone receptor beta (Rattus norvegicus) (P18113 whole entry, looked up): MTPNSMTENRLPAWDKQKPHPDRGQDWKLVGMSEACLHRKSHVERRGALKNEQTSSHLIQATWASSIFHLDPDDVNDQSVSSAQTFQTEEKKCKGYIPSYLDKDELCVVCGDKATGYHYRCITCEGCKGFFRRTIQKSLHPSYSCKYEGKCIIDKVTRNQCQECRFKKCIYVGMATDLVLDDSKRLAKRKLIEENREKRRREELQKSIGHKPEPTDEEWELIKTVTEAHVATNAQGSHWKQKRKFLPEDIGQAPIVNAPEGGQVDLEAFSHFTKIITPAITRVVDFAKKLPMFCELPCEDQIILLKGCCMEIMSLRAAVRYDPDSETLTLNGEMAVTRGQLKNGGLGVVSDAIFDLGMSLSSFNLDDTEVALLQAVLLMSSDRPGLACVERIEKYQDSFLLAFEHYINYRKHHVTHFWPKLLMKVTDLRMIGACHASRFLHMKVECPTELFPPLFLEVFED
Chain of THRA (gene 7067) (P10827 whole entry, looked up, the tested form may be a part): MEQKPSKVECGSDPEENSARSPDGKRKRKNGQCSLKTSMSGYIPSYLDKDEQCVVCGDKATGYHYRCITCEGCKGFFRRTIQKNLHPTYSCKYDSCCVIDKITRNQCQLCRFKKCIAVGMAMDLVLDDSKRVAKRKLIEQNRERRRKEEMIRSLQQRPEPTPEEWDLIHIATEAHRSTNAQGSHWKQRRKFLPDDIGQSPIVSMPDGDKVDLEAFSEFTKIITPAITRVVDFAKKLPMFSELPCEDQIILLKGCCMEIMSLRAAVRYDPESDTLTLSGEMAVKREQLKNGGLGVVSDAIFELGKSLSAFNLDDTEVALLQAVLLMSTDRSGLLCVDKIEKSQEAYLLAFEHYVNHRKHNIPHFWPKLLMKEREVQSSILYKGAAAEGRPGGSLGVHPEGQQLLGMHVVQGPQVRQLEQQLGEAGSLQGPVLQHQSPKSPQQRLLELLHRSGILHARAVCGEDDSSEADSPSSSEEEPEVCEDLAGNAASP

Structure (SMILES)	outcome [1]	outcome [2]	outcome [3]	outcome [4]	outcome [5]	outcome [6]	outcome [7]	AC50 [5]	AC50 [3]	outcome [8]	outcome (THRA (gene 7067))	outcome (THRB (gene 7068) [9])	outcome (THRB (gene 7068) [10])	outcome [11]	outcome [12]
COc1cccc(O)c1O	inactive	inactive	inactive	inactive	inactive	inactive	inactive								
C#C[C@]1(O)CC[C@H]2[C@@H]3CCC4=C/C(=N/O)CC[C@@H]4[C@H]3CC[C@@]21CC	inactive	inactive	inactive	inactive		inactive	inactive	38.1 µM (active)							
Cc1ccc2c(ccc3ccccc32)c1	inactive	inactive	inactive	inactive	inactive	inactive	inactive								
CCCCCCCCC(CCCCCC)C(=O)O (stereo not drawn)	inactive	inactive		inactive	inactive	inactive	inactive		65.9 µM (active)						
C=Cc1c(C)c2cc3[nH]c(cc4nc(cc5nc(cc1[nH]2)C(C)=C5CCC(=O)O)C(CCC(=O)O)=C4C)c(C)c3C=C	inactive	inactive	inactive	inactive	inactive	inactive	inactive								
Cc1cc(-n2c(=O)[nH]c(=O)n(C)c2=O)ccc1Oc1ccc(S(=O)(=O)C(F)(F)F)cc1	inactive	inactive	inactive	inactive	inactive	inactive	inactive			inactive	inactive	inactive	inactive	inactive	inactive
